This is an account of results in PubChem BioAssay.

Inconclusive results are not listed. Activity calls are given as the source filed them.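 How the source made its calls, unless noted: active means viability loss from added drug above about 55%, and viability with drug at most 40%, in both replicates (limit read from the data, passing the limit was not always enough); inconclusive means both conditions met in only one replicate; inactive means neither replicate meets both conditions.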

A short description of assay [1]: Her2 expression decrease, cell viability multiplex – SKBR3 breast tumor cells, AlphaScreen, ATP viability, primary screen (AID 461;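 active means Her2 level under about 52% in both replicate screens, with viability over 70% of control, limit read from the data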;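 on Her2 level: lower value means less Her2 protein in the cells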;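 on viability: percent of carrier control wells set as 100% viability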). The conditions noted are these: SKBR3 Her2 protein level, 18-24 h, measured here: SKBR3 viability, ATP luminescence, at 10 µM. On the technique in general: Bead proximity is the source of the signal in Alpha formats.
For assay [2], the target named is Receptor tyrosine-protein kinase erbB-2 (Homo sapiens) (UniProt P04626). The description is as above. Particulars: 18-24 h, at 10 µM, stronger effect = lower value.
A short description of assay [3]: reduced viability of SK-BR-3 breast cancer cells – cell-based, 24 h, human, pilot screen (AID 572;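 active means viability at or below 10% of carrier control in both of two separate runs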;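 further: compound exposure lasted between 18 and 24 h rather than exactly 24 h; 100% = carrier-treated control wells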). The conditions noted are these: SK-BR-3 viability, CellTiter-Glo luminescence, at 10 µM, stronger effect = lower value.
The nature of assay [4]: HUVEC growth inhibition – cell-based, human, primary screen (AID 575;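 active means viability at or below 30% in both replicate assays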;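 further: 100% = median of untreated cell wells with 0.1% DMSO on each plate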). Particulars: HUVEC proliferation, CellTiter-Glo luminescence, 72 h; at 10 µM; stronger effect = lower value.
Assay [5] is described as follows: H69AR cell proliferation blockers – human, duplicate replicates, primary screen (AID 580;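 active means viability at or under a set limit in both replicates, limit being median viability minus 3 SD, cut at about 48% in these data, passing the limit was not always enough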;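 further: 100% = mean luminescence of untreated wells and 0% = no signal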). Particulars: H69AR lung tumor cells viability, ATP luminescence, 72 h; at 10 µM; stronger effect = lower value.
The nature of assay [6]: MRP1 drug-resistance reversers in H69AR cells – cell-based, doxorubicin co-treatment, pilot screen (AID 601). Particulars: CellTiter-Glo, 72 h, at 10 µM; for differential viability (reversal): stronger effect = higher value.
Assay [7] can be described thus: yeast transport mutant growth inhibition pilot in 384-well plates, post-Golgi transport modulator project (AID 636; in the data active means inhibition above about 31%). Particulars: absorbance 615 nm, about 18 h, stronger effect = higher value.
Assay [8] can be described thus: growth suppression of yeast trafficking mutant, preliminary HTS, modulators of trafficking downstream of Golgi apparatus project, 1536-format plate, OD 615 nm (AID 637; in the data active means inhibition above about 30%). The conditions noted are these: yeast transport mutant growth, absorbance 615 nm, 18 h; stronger effect = higher value.
A short description of assay [9]: S. cerevisiae growth inhibition in permissive medium (OD615), pilot counter-assay for S. cerevisiae lifespan shortening project, permissive growth control (AID 705;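 active means growth inhibition above 25% in both replicates, a cutoff set 3 SD above the mean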). Particulars: OD615, 24 h, at 10 µM, stronger effect = higher value.
Assay [10] can be described thus: S. cerevisiae growth inhibition in restrictive medium, OD615, pilot screen, restrictive growth control, yeast lifespan reduction project (AID 706;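 active means growth inhibition above a set limit, 3 SD over mean compound inhibition, in both replicates, cut at about 43% in these data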;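 further: modified DeaD lifespan yeast strain shifted to restrictive glucose medium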). The conditions noted are these: OD615, 48 h, at 10 µM, stronger effect = higher value.
A short description of assay [11]: doxorubicin toxicity protection in MRP-1 cells – H69AR cells, CellTiter-Glo, duplicate, MRP-1 activator project, pilot screen (AID 807;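 active means viability increase at or above a cutoff of the median across tested compounds plus 3 SD, cut at about 8.5% in these data, passing the limit was not always enough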;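 further: compound pretreatment 18-22 h then 72 h combined with doxorubicin; 0% = doxorubicin alone and 100% = vehicle without doxorubicin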). Particulars: H69AR viability with doxorubicin, CellTiter-Glo luminescence; at 10 µM; stronger effect = higher value. (Cellular ATP, detected with luciferase, serves as a proxy for viable cell number.)
A short description of assay [12]: viability of HCT116 without oncogenic beta-catenin – human colon tumor cells, pilot screen (AID 823;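 active means cell viability at or below a set limit in both duplicate runs, the limit being the all-compound median minus 4 SD, cut at about 23% in these data, passing the limit was not always enough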;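 further: 0% = wells killed by 20 µM Hyamine and 100% = untreated DMSO cell wells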). Particulars: HCT116 beta-catenin knockout viability, CellTiter-Glo, 60 h; at 10 µM; stronger effect = lower value.
Assay [13] in a line: viability of PTEN-null HCT116 cells – cell-based, HCT116 clonal line, CellTiter-Glo, pilot screen (AID 824;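 active means viability at or below 27.92% in each of two runs, the all-compound median minus 4 SD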;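 further: 0% = 20 µM Hyamine control and 100% = vehicle cell control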). The conditions noted are these: HCT116 PTEN-deleted viability, 60 h, at 10 µM, stronger effect = lower value.
Assay [14] can be described thus: RAM pathway blockade in budding yeast – dse1pr::URA3 reporter, 5-FOA selection, pilot screen (AID 869;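 active means inhibition over a set limit, the all-compound mean plus 3 SD, in both replicate runs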;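 further: 0% = DMSO wells with no growth and 100% = 10 µM 1-NA-PP1 with full growth; RAM network block rescues cells from 5-FOA so hits raise OD615 growth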). The conditions noted are these: S. cerevisiae dse1pr::URA3 5-FOA growth, OD615, 2 d; at 10 µM; stronger effect = higher value; strain carries analog-sensitive mutant Cbk1 kinase.
Assay [15] is described as follows: RAM signaling pathway blockade in yeast – S. cerevisiae, Pdr1DBD-CYC8 efflux-inhibited sensitized strain, primary screen (AID 1298;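 active means RAM network inhibition above 8.4% in each of two replicates, 3 SD over the compound average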;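 further: 0% = DMSO untreated cells without growth and 100% = 10 µM 1-NA-PP1 full growth; higher means more yeast growth rescued from 5-FOA killing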). The conditions noted are these: S. cerevisiae cbk1-as DSE1-URA3 strain, 5-FOA growth OD615, 2 d; at 50 µM; stronger effect = higher value.
[16] abbreviates: H69AR cells + 2 uM doxorubicin, measured here: viability with 2 uM doxorubicin, stronger effect = lower value.
Setting [17] is: H69AR cells, compound alone cytotoxicity.

Receptor tyrosine-protein kinase erbB-2 (Homo sapiens), sequence (P04626 whole entry, looked up): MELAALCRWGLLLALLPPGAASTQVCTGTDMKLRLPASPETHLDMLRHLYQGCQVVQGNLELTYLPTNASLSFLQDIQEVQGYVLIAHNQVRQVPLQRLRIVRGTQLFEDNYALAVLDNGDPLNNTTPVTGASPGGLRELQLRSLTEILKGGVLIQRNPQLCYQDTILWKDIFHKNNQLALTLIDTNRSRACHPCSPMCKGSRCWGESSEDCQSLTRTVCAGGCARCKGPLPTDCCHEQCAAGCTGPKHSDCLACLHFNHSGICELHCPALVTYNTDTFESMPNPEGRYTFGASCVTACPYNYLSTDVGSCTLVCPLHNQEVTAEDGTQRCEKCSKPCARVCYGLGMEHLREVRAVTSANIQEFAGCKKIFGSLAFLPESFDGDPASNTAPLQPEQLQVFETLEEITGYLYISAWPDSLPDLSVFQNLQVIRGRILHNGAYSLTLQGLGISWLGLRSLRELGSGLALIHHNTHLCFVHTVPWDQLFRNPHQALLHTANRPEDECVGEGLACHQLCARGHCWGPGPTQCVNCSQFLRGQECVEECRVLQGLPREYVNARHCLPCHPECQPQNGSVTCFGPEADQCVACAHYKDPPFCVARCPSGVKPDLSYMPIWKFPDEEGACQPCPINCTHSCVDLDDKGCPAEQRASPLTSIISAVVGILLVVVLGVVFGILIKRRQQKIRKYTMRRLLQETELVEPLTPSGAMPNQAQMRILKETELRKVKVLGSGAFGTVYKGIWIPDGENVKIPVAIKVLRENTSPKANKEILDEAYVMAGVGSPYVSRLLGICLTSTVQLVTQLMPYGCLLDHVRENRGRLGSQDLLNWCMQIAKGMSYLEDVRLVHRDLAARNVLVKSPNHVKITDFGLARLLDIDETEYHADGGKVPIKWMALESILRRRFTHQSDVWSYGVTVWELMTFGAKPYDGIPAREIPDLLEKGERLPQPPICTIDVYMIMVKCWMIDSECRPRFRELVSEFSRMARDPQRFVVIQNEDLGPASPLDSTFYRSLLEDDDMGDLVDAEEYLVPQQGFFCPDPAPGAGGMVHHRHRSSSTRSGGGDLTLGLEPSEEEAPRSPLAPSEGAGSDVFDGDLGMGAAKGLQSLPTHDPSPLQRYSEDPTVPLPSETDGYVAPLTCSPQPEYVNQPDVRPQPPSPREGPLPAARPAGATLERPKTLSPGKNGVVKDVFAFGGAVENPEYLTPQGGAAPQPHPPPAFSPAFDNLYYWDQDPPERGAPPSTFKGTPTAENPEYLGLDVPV

By viability is commonly meant a read-out of living cells in per cent, often relative to untreated cells. Broadly, the inhibition is the drop in the measured response relative to a control, in per cent. `CCCCN(CC)CCNC(=O)c1cc2c(C)nc3ccccc3c2o1`: the viability in assay [1] is 91%; in assay [3], 91% (inactive); in assay [4], 63.6% (inactive); in assay [5], 85.3% (inactive); in assay [6] (setting [16]) it was 82.4%; in [6] (setting [17]) it was 85.3%. In addition, the viability in assay [12] was 75% (inactive); in assay [13], 84% (inactive). For the same compound, the Her2 level in assay [2] was 95.5% (inactive). In addition, in assay [6] (H69AR cells + 2 uM doxorubicin), the differential viability (reversal) was 2.99% (inactive). The figures for the inhibition in assay [7], in assay [8] and in assay [14] were -5.73% (inactive), -4.43% (inactive) and 0.07% (inactive), respectively. Besides, the growth inhibition in assay [9] is 10% (inactive); in assay [10] it was 1.23% (inactive). Also, the viability increase in assay [11] is -3.49% (inactive). The RAM network inhibition in assay [15] was 2.07% (inactive).
As for `CCN(CC)CCn1c(=N)n(CCO)c2ccccc21`, the viability in [1] was 94.5%; in assay [3], 94.5% (inactive); in [4], 107% (inactive); in [5], 101% (inactive); in [6] (setting [16]), 92.9%; in [6] (setting [17]), 101%. The values for the viability in [12] and in assay [13] were 101% (inactive) and 97.5% (inactive), respectively. For the same compound, the Her2 level in [2] is 94% (inactive). The differential viability (reversal) in assay [6] (H69AR cells + 2 uM doxorubicin) is 8.55% (inactive). Further, the inhibition was -5.32% (inactive) in assay [7], 2.33% (inactive) in assay [8] and 0.605% (inactive) in [14]. In addition, the figures for the growth inhibition in [9] and in [10] were 0.615% (inactive) and 1.18% (inactive), respectively. Also, in assay [11], the viability increase is -0.4% (inactive). The RAM network inhibition in [15] is 4.92% (inactive).
On to `Cc1sc2nc(SCC(=O)NCCO)n(C)c(=O)c2c1C`, for which the viability in assay [1] is 91%; in assay [3], 91% (inactive); in [4], 104% (inactive); in [5] it was 88% (inactive); in [6] (setting [16]) it was 94.7%; in assay [6] (setting [17]), 88%. Moreover, the viability was 105% (inactive) in assay [12] and 94.6% (inactive) in assay [13]. In addition, in assay [2], the Her2 level is 108% (inactive). In addition, the differential viability (reversal) in [6] (H69AR cells + 2 uM doxorubicin) is -6.7% (inactive). Moreover, the inhibition in assay [7] is 0.77% (inactive); in [8], -8.33% (inactive); in [14] it was 3.88% (inactive). Moreover, the growth inhibition is -9.24% (inactive) in [9] and -20.8% (inactive) in assay [10]. Moreover, the viability increase in assay [11] is -1.81% (inactive). In addition, in [15], the RAM network inhibition was 2.59% (inactive).
Regarding `c1ccc(C(Cc2nc(-c3ccccn3)no2)c2ccccc2)cc1`, the viability in [1] was 96%; in [3], 96% (inactive); in assay [4], 92.8% (inactive); in assay [5], 95.2% (inactive); in assay [6] (setting [16]), 107%; in [6] (setting [17]), 95.2%. In addition, the viability in assay [12] was 89.7% (inactive); in [13] it was 82.5% (inactive). The Her2 level in [2] was 94% (inactive). Also, in [6] (H69AR cells + 2 uM doxorubicin), the differential viability (reversal) is -11.8% (inactive). For the same compound, the inhibition is -4.03% (inactive) in assay [7], 1.8% (inactive) in [8] and 1.98% (inactive) in assay [14]. The values for the growth inhibition in assay [9] and in assay [10] were -9.91% (inactive) and 12.9% (inactive), respectively. For the same compound, in [11], the viability increase is -2.01% (inactive). For the same compound, in assay [15], the RAM network inhibition is 6.08% (inactive).
In the case of `c1ccc(Cn2nnc3c(N4CCCCCC4)ncnc32)cc1`, the viability was 94% in [1]; 94% (inactive) in [3]; 57.5% (inactive) in assay [4]; 69.9% (inactive) in [5]; 83.8% in assay [6] (setting [16]); 69.9% in assay [6] (setting [17]). Moreover, the viability in [12] is 40% (inactive); in assay [13], 33.6% (inactive). Further, the Her2 level in [2] was 88% (inactive). Moreover, in [6] (H69AR cells + 2 uM doxorubicin), the differential viability (reversal) was -13.9% (inactive). For the same compound, the inhibition in assay [7] is -5.87% (inactive); in assay [8] it was 2.83% (inactive); in assay [14], 0.74% (inactive). Besides, the growth inhibition was -13% (inactive) in assay [9] and -8.65% (inactive) in [10]. Also, the viability increase in assay [11] is -0.65% (inactive). In addition, the RAM network inhibition in assay [15] is 5.41% (inactive).
